Screening data as filed in PubChem.
HT1080 IDH1KD tx – HT-1080 IDH1 knockdown cell toxicity (counter line); Potency, µM (top dose mostly 46.1 µM), for the others: at the highest dose activity, negative = toxicity, usual class: cytotoxic; AID 686971; hit rate 2% among 360,000; HT-1080 IDH1 knockdown viability, ATP luminescence, 48 h;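 further: 0% = DMSO wells and -100% = cell-free medium wells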
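Knockdown cells (IDH1KD HT-1080) received compounds 2 h after plating at 750 cells/well and were kept 48 h at 37 °C in 5% FBS RPMI. A CellTiter-Glo luminescence read gave % activity for curve fitting.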
HT1080-NT tox – kills 2HG-producing HT-1080-NT fibrosarcoma cells | hit rate 1.6% among 360,000 | Potency, µM (top dose mostly 46.1 µM), without a hit: at the top dose activity, negative = less viability, actives largely listed as cytotoxic | HT-1080-NT fibrosarcoma viability, CellTiter-Glo ATP luminescence, 48 h;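 further: NT is the 2HG producing partner of a matched IDH1 knockdown line; 0% = DMSO-treated cells and -100% = media-only wells without cells; nearly all actives have a fitted effect of over 55% in size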
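Viability of the 2HG-overproducing fibrosarcoma line after 48 hours of compound exposure at 37 degrees C was determined by luminescence with CellTiter-Glo, and concentration-effect curves were then fitted and categorized.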
KB-3-1 cytotox – KB-3-1 parental cell cytotoxicity; hit rate 1.4% among 400,000; KB-3-1 viability, CellTiter-Glo ATP luminescence, 72 h; Potency, µM (doses to about 46.1 µM), most hits filed as cytotoxic; further: on the % scale 0 is the no-effect control and ±100 the full control effect; nearly all actives have a fitted effect of over 60% in size
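Multi-concentration cytotoxicity screen in KB-3-1 cells grown in DMEM lacking phenol red with 10% FBS. After 72 h at 37 °C with compound, ATP-dependent luminescence was recorded.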
MCF10A rereplic – DNA re-replication induction in MCF 10a cells; MCF 10A DNA re-replication, Hoechst nuclear intensity, 48 h; Potency, µM (doses to about 46.1 µM), inactives show at the top dose activity, positive = re-replication, hits mostly activators; hit rate 2.9% among 350,000; AID 624296; further: % of control where 0% means no effect; nearly all actives have a fitted effect of over 50% in size
KB-V1 cytotox – KB-V1 MDR subline cytotoxicity. KB-V1 MDR cells viability, CellTiter-Glo, 72 h. Potency, µM (doses to about 46.1 µM), usual class: cytotoxic. hit rate 3.4% among 400,000; further: on the % scale 0 is the no-effect control and ±100 the full control effect; nearly all actives have a fitted effect of over 60% in size
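KB-V1 cells (P-gp-expressing MDR subline of KB-3-1) in phenol-red-free DMEM with 10% FBS were exposed to library compounds over a concentration series for 72 h at 37 degrees C. Viability read by CellTiter-Glo luminescence; concentration-effect curves fitted after normalization.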
SW480 rereplic – inducers of DNA re-replication in SW480 colon cancer cells | SW480 DNA re-replication, Hoechst DNA content imaging, 48 h | Potency, µM (series often up to 46.1 µM), without a hit: at the highest dose re-replication activation, most hits filed as activators | hit rate 1.8% among 340,000; further: % of control where 0% means no effect; nearly all actives have a fitted effect of over 55% in size
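250 cells/well; 23 nL cpd via pin tool; 48 hr, 37 C, 5% CO2; Hoechst 40 min; imager read of total nuclear intensity, ex 405/em 500-530 nm.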
* hit, by the source's call; i = inactive; ? = inconclusive; · = no result shown. This is a sample that favours compounds with a hit; in the whole collection about 8% have one here. The call rests on the fitted dose curve; in most records, active means well fitted curve in the direction sought with a large enough effect; inconclusive means small, poorly fitted or top-dose-only effect, or another doubt; inactive means no such curve, though single readings can be large; an effect the other way counts as inactive or inconclusive. Potency means the concentration at half of the fitted maximal effect.

SMILES	HT1080 IDH1KD tx	HT1080-NT tox	KB-3-1 cytotox	MCF10A rereplic	KB-V1 cytotox	SW480 rereplic
N#C/C(=C(/O)CSc1nnc(Cc2cccs2)n1C1CCCCC1)c1nc2ccccc2[nH]1	-6.9%	-8.8%	?	?	i	18.4µM*
COc1ccc(CNC(=O)c2cccn2-c2nnc(N3CCCC3)s2)c(OC)c1	·	·	i	·	i	·
CCS(=O)(=O)N1Cc2ccccc2CC1C(=O)Nc1ncc(C)s1 (centres undefined)	6.4%	-5.5%	i	-3.6%	?	-78.4%
O=C(Nc1ccc2oc(=O)ccc2c1)c1ccc(-c2cccc(Cl)c2)o1	15.5%	11.7%	i	2.4%	?	?
C=CS(=O)(=O)c1ccc(Oc2ccc(S(=O)(=O)C=C)cc2)cc1	?	-4.1%	?	3.26µM*	?	?
CN1CCC(=C2c3ccccc3CC(=O)c3sccc32)CC1	-29.9%	?	?	5.7%	?	·
COc1cc2c(cc1OC)/C(=C/c1ccc(Cl)cc1)C(=O)OC2	?	?	i	13µM*	i	?
COc1ccc(NC(=O)CSc2nnc(NC(=O)NC3CCCCC3)s2)cc1OC	·	·	i	·	i	·
COc1ccc(CNC(=O)c2cn(Cc3ccc(S(=O)(=O)N(C)C)cc3)c(=O)s2)cc1	?	-6.9%	?	·	23.1µM*	·
O=C(Nc1ccc(Cl)cc1F)c1cc(S(=O)(=O)NC2CCCCCC2)ccc1F	·	·	i	·	i	·
CCCCNC(=O)CCCN1C(=O)CCn2nc(-c3cccn3C)cc21	·	·	i	·	i	·
Cc1ccc2[nH]c3c(c2c1)SC(C)(C)CC3=O	-0.4%	1.9%	i	18.4µM*	i	?
CCOC(=O)c1c(C)c(C(=O)N2CCN(c3cccc(Cl)c3)CC2)c(C)n1C	5.3%	15.1%	i	18.6%	10.3µM*	27.3%
C=CCn1c(SCN2C(=O)c3ccccc3C2=O)nc2ccc(Cl)cc2c1=O	0.3%	-1.4%	?	3.9%	16.4µM*	-7.7%
COc1ccc(C2C=C(c3ccccc3)Nc3nnnn32)cc1 (centres undefined)	-0.8%	9.4%	i	3.5%	i	14.4%
O=C(CCSCCC(=O)NN=Cc1ccccc1O)NN=Cc1ccccc1O	-25.3%	4.3%	·	16.4µM*	·	-4.6%
CCOc1ccc(NS(=O)(=O)c2ccc(-c3cnc(C4CC4)o3)cc2)cc1	?	?	?	6.51µM*	16.4µM*	30.0%
COc1ccc(OC)c(NC(=O)c2ccc3c(c2)c(C)c(C)n3Cc2ccc(F)cc2)c1	·	·	i	·	i	·
OC(CN1c2ccccc2Sc2ccccc21)Cn1nnc2ccccc21 (centres undefined)	?	-16.1%	?	?	16.4µM*	16.1%
Fc1cccc(NC(=S)N2CCn3cccc3C2c2cccnc2)c1 (centres undefined)	-0.2%	1.8%	i	1.9%	?	15.1%
O=C(CSc1nc2c(c(=O)[nH]1)CCCC2)Nc1ccccc1C(F)(F)F	·	·	i	·	i	·
Cc1ccc(CN2CCC(Oc3cccc(C(=O)N(C)CCN(C)C)c3)CC2)cc1C	20.6µM*	?	i	17.4%	i	6.5%
CC1(C)Cc2c(C#N)c(NCCO)nc(-c3ccco3)c2CO1	1.2%	7.6%	i	23.1µM*	?	18.4µM*
COc1cccc(/C=C2/SC(=S)N(CCC(=O)N3CCOCC3)C2=O)c1	?	-16.7%	16.4µM*	?	?	9.4%
CCCCCCCCCCCCOCCCN	·	·	·	-2.7%	·	-7.2%
SMILES	HT1080 IDH1KD tx	HT1080-NT tox	KB-3-1 cytotox	MCF10A rereplic	KB-V1 cytotox	SW480 rereplic
COc1ccc(C#Cc2c(-c3ccccc3)n(-c3ccccc3)c3ccc(CO)cc23)cc1	?	?	i	20.6µM*	?	?
N/C(=N\c1nc2ccccc2o1)NC(=O)c1cccc(Cl)c1	25.0%	22.7%	i	-16.1%	i	4.11µM*
CCc1ccccc1N1CC(c2nc3ccccc3n2CCOc2ccc(Cl)c(C)c2)CC1=O (centres undefined)	·	·	?	·	i	·
Cn1c(SCC(=O)Nc2nc3ccccc3s2)nnc1-c1ccccc1	-7.1%	-8.6%	i	29.1%	i	3.4%
CCOc1cc(Cn2c(-c3ccc(O)c(OCC)c3)nc3ccccc32)ccc1O	·	·	i	·	i	·
Cc1cc(SCC(=O)NN)c2cc(Br)ccc2n1	-24.0%	?	i	9.2µM*	i	?
CCOC(=O)/C=C1\NC(C)(C)Cc2cc(OC)c(OC)cc21	-2.7%	1.6%	i	7.6%	i	-2.8%
Fc1ccc(C(c2nnnn2C2CCCC2)N2CCN(Cc3ccccc3)CC2)cc1 (centres undefined)	11.2%	0.8%	i	1.1%	3.66µM*	-2.4%
CS(=O)(=O)n1nc(-c2ccco2)nc1NCc1ccccc1Cl	·	·	i	·	i	·
CCc1cccc2c(-c3ccccc3)nc(SCC(=O)Nc3ccc(OC)cc3)nc12	·	·	i	·	i	·
CN1c2ccc(Cl)cc2C(=O)NC1c1ccc([N+](=O)[O-])s1 (centres undefined)	23.1µM*	?	i	11.6µM*	i	41.8%
COc1ccccc1N1CCN(S(=O)(=O)c2c(C)sc3ncn(CC(=O)Nc4ccc(C(C)C)cc4)c(=O)c23)CC1	·	·	i	·	?	·
O=C(CCCOc1ccc(Cl)cc1Cl)N/N=C/c1ccccc1	-4.1%	-3.2%	i	?	?	1.64µM*
CCOC(=O)c1sc(NC(=O)CCSC)nc1C	-4.1%	-10.1%	i	7.6%	?	?
CC(CCc1ccccc1)NC(=O)COc1ccc(S(=O)(=O)N2CCOCC2)cc1[N+](=O)[O-] (centres undefined)	-13.2%	-12.3%	i	18.8%	20.6µM*	10.9%
CCCCCc1ccc(OCCC[n+]2ccccc2)c(CCCCC)c1	5.17µM*	3.66µM*	11.6µM*	?	i	1.8%
CS(=O)(=O)c1nc(-c2ccc(F)cc2)cc(C(F)(F)F)n1	8.2µM*	20.6µM*	?	3.66µM*	?	?
CCCNC(=O)CSc1nc(-c2cccs2)cc(C(F)(F)F)n1	0.7%	1.1%	i	2.3%	?	-5.0%
O=C1/C(=C\c2ccc(O)cc2)SC(=S)N1Cc1ccccc1	23.1µM*	?	i	12.4%	i	?
CCSc1ncc(Cl)c(C(=O)Nc2ccc(S(=O)(=O)Nc3nccc(C)n3)cc2)n1	·	·	i	·	i	·
CC(C)CN(C)Cc1c(C(=O)N2CCc3ccccc3C2)nc2ccc(Cl)cn12	-29.4%	?	?	11.4%	16.4µM*	2.3%
Cc1cc(C(C)(C)C)ccc1OCCCCN1CCCC1	-6.4%	-10.2%	i	13µM*	i	4.1%
